From PubChem BioAssay AID686935 (National Center for Advancing Translational Sciences (NCATS), 2013)
Records with an inconclusive call do not appear. Calls of active or inactive are those of the source. Calls follow the shape of the dose curve; as a rule, active = well fitted curve in the direction sought with a large enough effect; inconclusive = small, poorly fitted or top-dose-only effect, or another doubt; inactive = no such curve, though single readings can be large or run the other way.

Experiment: qHTS Assay for Lipid Storage Modulators: CytotoxicityAssay against Probe and Analogs
Settings: 3T3-L1 adipocytes cytotoxicity, imaging cell count; series mostly up to 20 µM; activity change, negative = cytotoxicity: at the top concentration
From the text: Storing lipids as a reservoir for energy or the anabolism of elementary metabolites is a common feature of probably all cells and is conserved from bacteria to humans. The universal cellular lipid storage organelle is the so-called lipid storage droplet (LD). Although ubiquitous, LDs share a simple structure composed of a hydrophobic core that harbors the storage lipids, which is shielded by a droplet-specific phospholipid monolayer to which proteins are attached. The current model of LD biogenesis involves an incorporation of the lipid core into the membrane leaflets of the endoplasmic reticulum (ER) followed by a subsequent budding-like maturation of a LD, which ultimately pinches off. Once released, LD volume can increase by localized lipogenesis or fusion of existing droplets. Storage lipids are re-mobilized enzymatically by lipase activity. Lipase regulation in the adipocyte is heavily studied and involves multiple components including catecholamine signaling, the LD-associated proteins Perilipin and comparative gene identification-58 (CGI-58) and at least two lipases named hormone sensitive lipase (HSL) and adipocyte triglyceride lipase (ATGL). LD regulation outside of the adipocyte is poorly understood and only few components are known. However, there is an urgent need to learn more about ectopic fat depots as mislocalized storage of lipids, for example in the liver or muscle, is an eminent health problem associated with insulin resistance or the metabolic syndrome. We developed a laser-scanning cytometer assay to enable 1,536-well screening and combined the results of the small molecules screen with an RNAi database based on lipid storage. In this assay we tested analogs of the probe in a cytotoxicity assay. NIH Molecular Libraries Probe Production Centers Network [MLPCN] NIH Chemical Genomics Center [NCGC] MLPCN Grant: MH085686 Assay Submitter (PI): Mathias Beller, Max-Planck-Institut fur Biophysikalische Chemie
3T3-L1 cells were obtained from ATCC (CL-173). Pre-adipocyte medium (PM-1),differentiation medium (DM-2) and after adipocyte medium (AM-1) were purchased from Zen-Bio (# PM-1-L1, DM-2-L1, AM-1-L1). […] of PM-1containing 3,000 cells was dispensed into each well of a 96-well plate (Corning, #3340), and the assay plates were incubated at 37 °C, 95% humidity and 5% CO2 for 3-5 days. The differentiation of pre-adipocyte to adipocyte was induced by removing the pre-adipocyte medium and replacing with […] of differentiation medium. […] of compounds at different concentrations dissolved in differentiation medium were added to the assay plates, along with medium exchange for differentiation to test their effects on adipocyte differentiation. The final DMSO concentration was 0.5%. Triacsin C (Sigma-Aldrich T-4540), an inhibitor of long-chain fatty acyl CoA synthetase that blocks synthesis of triglycerides, was used as a positive control for lipid under-storage. After 3 days, differentiation medium was replaced with 200ul of adipocyte maintenance medium and assay plates were incubated for 4 days. Cells were then fixed using4% of paraformaldehyde in PBS for 30 minutes at room temperature, washed 3 times with PBS buffer. Finally, the cells were stained using […] of PBS containing BODIPY lipid dye 493/530 (1:2000 -, Life Technologies, # D-3922), Hoechst 33342 (1:1000, Life Technologies, #H3570) and CellMask deep red dye (1:10,000 , Life Technologies, #H32721). Images were acquired using InCell 2000 (GE), number of cells, number of lipids, size of lipids and cells were analysis using GE Investigator software.

Row | SMILES | activity change, negative = cytotoxicity | Potency
1 | CCOc1ccc(CCNC(=O)c2cccc(C(=O)c3ccccc3)c2)cc1OCC | -9.68% (inactive) | –
2 | CCOc1ccc(CCNC(=O)c2cc3sccc3n2Cc2ccccn2)cc1OCC | 1.82% (inactive) | –
3 | CCOc1cc(F)c(CCNC(=O)c2cc3sccc3n2Cc2ccccc2)cc1OCC | 7.21% (inactive) | –
4 | CCOc1ccc(CCNC(=O)c2cc3sccc3n2C)cc1OCC | 17.7% (inactive) | –
5 | CCOc1ccc(CCNC(=O)c2cc3ccccc3o2)cc1OCC | 21.8% (inactive) | –
6 | CC(C)Oc1ccc(CCNC(=O)c2cc3sccc3n2Cc2ccccc2)cc1OC(C)C | 8.18% (inactive) | –
7 | CCOc1ccc(CCNC(=O)c2cc3sccc3n2Cc2ccccc2)cc1OCC | -8.87% (inactive) | –
8 | CCOC(=O)C1CCN(C(=O)C(C)(C)NC(=O)Nc2ccc(-c3ccccc3)cc2)CC1 | 20.7% (inactive) | –
9 | CCOc1ccc(CCNC(=O)c2cc3sccc3n2Cc2ccncc2)cc1OCC | -7.21% (inactive) | –
10 | CCn1c(C(=O)NCCc2ccc(OC)cc2)cc2sccc21 | 28.8% (inactive) | –
11 | CCOc1cc(CCNC(=O)c2cc3sccc3n2Cc2ccccc2)cc(F)c1OCC | – | 7.08 µM (active)
12 | CCOc1ccc(CCNC(=O)c2ccnn2Cc2cccc(C)c2)cc1OCC | 6.45% (inactive) | –
